# An excerpt weighted towards active compounds, which were near 2.3% of everything screened.
# Pf Dd2 inh: blocks growth of Plasmodium falciparum Dd2 parasites; P. falciparum Dd2 growth, SYBR Green, 72 h; active compounds read low; activity change, % at 10 µM; hit rate 2.3% among 94,000; AID 1159554; in the data active = activity change below about -80%
# C diff growth: C. difficile growth inhibition; hit rate 0.25% among 86,000; growth activity, negative = inhibition, % at 16 µg/mL (by protocol); AID 1259249; Clostridium difficile clinical isolate growth, OD600, 24 h; active compounds read low;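 active = mean growth activity at or below -80% and every replicate also at or below -80%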;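 also: 0% = DMSO wells and -100% = levofloxacin 16 µg/mL wells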
# Starred values were filed as active, the others as inactive; ? = inconclusive; / = no result given.
SMILES,Pf Dd2 inh,C diff growth
COc1ccc(CN(C)C[C@H]2Oc3c(NC(=O)CCCCCC(=O)Nc4ccccc4N)cccc3C(=O)N([C@H](C)CO)C[C@@H]2C)cc1,-85*,-7
C[C@H](CO)N1C[C@H](C)[C@H](CN(C)Cc2ccc(Cl)c(Cl)c2)Oc2ccc(NC(=O)CCCCCC(=O)Nc3ccccc3N)cc2C1=O,-27,/
C[C@@H]1CCCCO[C@H](CN(C)C(=O)Nc2ccc(C(F)(F)F)cc2)[C@@H](C)CN([C@H](C)CO)C(=O)c2cc(NC(=O)NC3CCCCC3)ccc2O1,-78,-7
C[C@@H]1CN([C@@H](C)CO)C(=O)c2cccc(NC(=O)Nc3ccc4c(c3)OCO4)c2O[C@H]1CN(C)Cc1ccc(C(=O)Nc2ccccc2N)cc1,-85*,/
COc1cccc(C#Cc2ccc([C@@H]3[C@@H](CO)N(C(=O)C4CCCC4)[C@H]3C#N)cc2)c1,-83*,4
CCCC(=O)Nc1ccc2c(c1)OC[C@H](C)N(Cc1ccccn1)C[C@H](C)[C@H](OC)CN(C)C2=O,-19,3
C[C@@H]1CN([C@H](C)CO)C(=O)c2cccc(NC(=O)CCCCCC(=O)Nc3ccccc3N)c2O[C@@H]1CN(C)C(=O)Nc1ccc2c(c1)OCO2,-82*,-1
C[C@@H]1CCCCO[C@H](CN(C)S(=O)(=O)c2ccccc2)[C@H](C)CN([C@H](C)CO)C(=O)c2cc(NC(=O)Nc3ccccc3)ccc2O1,-85*,/
C[C@H](CO)N1C[C@H](C)[C@H](CN(C)S(=O)(=O)c2ccc(F)cc2)Oc2ccc(NS(=O)(=O)c3cccs3)cc2CC1=O,-3,11
CO[C@@H]1CN(C)C(=O)c2ccc(NC(=O)c3ccc(-c4ccccc4)cc3)cc2OC[C@H](C)NC[C@H]1C,-49,5
C[C@H](C(=O)N(C)C[C@@H]1OCc2ccccc2-c2c(n(C)c3ccccc23)C(=O)N([C@H](C)CO)C[C@H]1C)c1ccccc1,-75,6
CN(C)CC(=O)N1[C@H](CO)[C@@H](c2ccccc2)C12CN(C(=O)C1CCCC1)C2,39,-2
C[C@@H]1CN([C@H](C)CO)C(=O)c2cc(NC(=O)c3ccncc3)ccc2O[C@@H](C)CCCCO[C@@H]1CN(C)C(=O)Nc1cccc2ccccc12,-90*,16
C[C@H]1CN([C@@H](C)CO)C(=O)c2cc(NC(=O)c3ccncc3)ccc2O[C@@H]1CN(C)Cc1ccc(C(=O)Nc2ccccc2N)cc1,-86*,5
COc1cccc(S(=O)(=O)Nc2ccc3c(c2)C(=O)N(C)[C@@H]2CC[C@@H](CC(=O)O)O[C@@H]2CO3)c1,7,-5
C[C@H]1CN([C@@H](C)CO)C(=O)c2c(c3ccccc3n2C)-c2ccccc2CO[C@@H]1CN(C)Cc1ccc(Cl)c(Cl)c1,-88*,15
C[C@@H]1CCCCO[C@@H](CN(C)C(=O)Nc2cccc3ccccc23)[C@H](C)CN([C@@H](C)CO)C(=O)c2cc(NC(=O)c3ccncc3)ccc2O1,-73,14
COc1cccc(-c2ccc3c(c2)[C@H]2[C@H](CCN2C(=O)Cc2ccncc2)[C@H](CO)N3)c1,-76,/
Cc1ccc(S(=O)(=O)N(C)C[C@H]2OCCCC[C@@H](C)Oc3ccc(NS(=O)(=O)c4ccccc4)cc3C(=O)N([C@H](C)CO)C[C@H]2C)cc1,-83*,-8
CCN1[C@H](C(=O)NC2CCCCC2)[C@@H](CO)[C@@H]2Cn3c(ccc(-c4cccnc4)c3=O)[C@@H]21,-10,-1
COc1ccc(NC(=O)N2CCC3(CC2)CN(C(=O)C2CCC2)[C@@H](CO)c2c3c3ccc(OC)cc3n2C)cc1,-93*,-4
COc1ccc2c3c(n(C)c2c1)[C@@H](CO)N(C(=O)Cc1ccccn1)CC31CCN(Cc2ccccn2)CC1,-41,6
C[C@@H]1CN([C@@H](C)CO)C(=O)c2cc(NS(=O)(=O)c3ccc(F)cc3)ccc2O[C@@H](C)CCCCO[C@H]1CN(C)C(=O)Nc1ccc(F)cc1,-24,3
COc1ccc2c3c([nH]c2c1)[C@H](CO)N(Cc1nccs1)CC31CN(Cc2ccncc2)C1,-34,10
C[C@H]1CN([C@@H](C)CO)C(=O)c2cc(C#CCc3ccccc3)cnc2O[C@H]1CN(C)C(=O)C1CC1,-8,/
SMILES,Pf Dd2 inh,C diff growth
COc1ccc(S(=O)(=O)N(C)C[C@@H]2OCCCC[C@@H](C)Oc3ccc(NC(=O)Nc4ccc(F)cc4)cc3C(=O)N([C@@H](C)CO)C[C@@H]2C)cc1,-81*,6
C[C@H]1CN([C@@H](C)CO)C(=O)c2c(c3ccccc3n2C)-c2ccccc2CO[C@@H]1CN(C)C(=O)Cc1ccccc1,-91*,6
CC(C)NC(=O)N(C)C[C@@H]1Oc2cc(C#C[C@@H](C)O)ccc2S(=O)(=O)N([C@@H](C)CO)C[C@@H]1C,17,-5
CCC(=O)N[C@H]1C=C[C@H](CC(=O)NCc2ccccc2OC)O[C@@H]1CO,-4,2
C[C@H]1CN([C@@H](C)CO)C(=O)Cc2cc(N(C)C)ccc2O[C@@H]1CN(C)C(=O)Nc1ccc(C(F)(F)F)cc1,9,2
CN(C)C(=O)c1cccc(-c2ccccc2[C@H]2[C@@H](C#N)N(C(=O)C3CCCC3)[C@H]2CO)c1,-27,34
C[C@@H]1CN([C@@H](C)CO)C(=O)c2cc(NC(=O)Nc3ccccc3)ccc2O[C@@H](C)CCCCO[C@@H]1CN(C)Cc1ccc(C(F)(F)F)cc1,-82*,0
COc1cccc(CN2[C@@H](CO)[C@@H](c3ccccc3)C23CN(C(=O)C2CC2)C3)c1,-3,-1
Cc1ccc(S(=O)(=O)N[C@@H]2CC[C@H](CC(=O)NCc3ccc(Cl)c(Cl)c3)O[C@@H]2CO)cc1,5,13
COc1ccc(S(=O)(=O)N2CC3(CN(C(=O)CN(C)C)[C@@H](CO)c4c3c3ccc(OC)cc3n4C)C2)cc1,-67,-6
Cc1ccc(S(=O)(=O)N(C)C[C@H]2OCCCC[C@H](C)Oc3ccc(NC(=O)NC4CCCCC4)cc3C(=O)N([C@@H](C)CO)C[C@@H]2C)cc1,?,-5
Cc1ccc(S(=O)(=O)Nc2ccc3c(c2)C(=O)N([C@@H](C)CO)C[C@@H](C)[C@H](CN(C)CC2CCCCC2)O3)cc1,3,4
Cc1ccc(S(=O)(=O)Nc2ccc3c(c2)C(=O)N([C@@H](C)CO)C[C@H](C)[C@H](CN(C)S(=O)(=O)c2ccc(Cl)cc2)OCCCC[C@@H](C)O3)cc1,-86*,8
COc1ccc2c3c(n(C)c2c1)[C@@H](CO)N(C(=O)CN(C)C)CC31CCN(Cc2cccnc2)CC1,-79,42
COc1ccc2c3c(n(C)c2c1)[C@H](CO)N(C(=O)C1CCC1)CC31CCN(C)CC1,6,4
CNC[C@H]1OCCCC[C@H](C)Oc2ccc(NC(=O)C3CCCCC3)cc2C(=O)N([C@H](C)CO)C[C@@H]1C,-5,-1
Cc1cccc(-c2ccc(C3[C@@H]4CN(Cc5ccccc5)C[C@H]3N4)cc2)c1 (some centres not stated),-11,-36
C[C@H]1CN([C@@H](C)CO)C(=O)c2cc(NC(=O)Nc3ccc(C(F)(F)F)cc3)ccc2O[C@@H]1CN(C)Cc1ccc(C(=O)Nc2ccccc2N)cc1,-93*,/
CCCNC(=O)C[C@@H]1C[C@@H]2c3cc(NC(=O)Nc4ccc(OC)cc4)ccc3O[C@@H]2[C@H](CO)O1,-22,-8
C[C@@H]1CN([C@H](C)CO)C(=O)c2ccccc2-c2ccccc2CO[C@@H]1CN(C)S(=O)(=O)c1ccc(Cl)cc1,-49,8
COc1ccc2c3c([nH]c2c1)[C@@H](CO)N(Cc1cccc(F)c1)CC31CN(Cc2ccccn2)C1,?,0

# From PubChem
